“And” between values parts separate entries of the source, which are not always exact repeats. Equal entries are not always repeated. Records with an inconclusive call do not appear. Where a structure was tested more than once in an assay, its records may differ in their call. The source made the active and inactive calls. How the source made its calls, unless noted: active means hit-call score of the fitted dose curve at least 0.9, where 1 is the maximum; inactive means score below 0.9.
What was measured:
[1] = ATG_NF_kB_CIS: Attagene CIS-FACTORIAL HepG2 Assay for human Nuclear Factor Kappa B (NF-kB) (AID 2282991); details: HepG2 Attagene cis-factorial NF-kB reporter mRNA; actives raise or lower the signal
Procedure, shortened: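 HepG2, transient multi-reporter transfection, cis promoter elements (endogenous TFs). 24 h exposure. Total RNA → RT → PCR → 6-FAM label → HpaI → CE. Gain/loss vs DMSO.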

[2] = ATG_NRF2_ARE_CIS: Attagene CIS-FACTORIAL HepG2 Assay for human Nuclear Factor Erythroid 2 Related Factor 2 (NFR2) response to Antioxidant Response Elements (ARE) (AID 2282992); details: HepG2 Attagene ARE/NRF2 reporter, transcription factor activity; actives raise or lower the signal;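 on AC50: reporter mRNA level measured by RT-PCR and capillary electrophoresis fluorescence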
Procedure, shortened: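 HepG2 cells transiently transfected with multiplexed cis-element reporter constructs, 24 h after chemical dosing; reporter mRNA quantified by RT-PCR, fluorescent primer extension, HpaI digestion and capillary electrophoresis. Bidirectional fit relative to DMSO.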

[3] = ATG_Oct_MLP_CIS: Attagene CIS-FACTORIAL HepG2 Assay for human Octamer-Binding Transcription Factor (Oct) (AID 2282993); details: HepG2 Attagene cis-factorial Oct reporter, mRNA; actives raise or lower the signal
Procedure, shortened: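 Using HepG2 cells bearing transfected cis-reporter constructs, mRNA induction was read after 24 h by fluorescent RT-PCR and capillary electrophoresis, with DMSO defining baseline for gain- or loss-of-signal fits.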

[4] = BSK_3C_TissueFactor: BioMAP Diversity Plus: 3C Assay for Tissue Factor Biomarker Activity (AID 2282997); details: BioMAP 3C HUVEC, tissue factor biomarker readout; actives raise or lower the signal
Procedure, shortened: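 Primary human umbilical vein endothelial cells in the 3C system were exposed to test chemical for 24 h, then Tissue Factor measured by ELISA. Activity was fitted bidirectionally against DMSO as negative control and baseline.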

[5] = BSK_3C_uPAR: BioMAP Diversity Plus: 3C Assay for Urokinase-type plasminogen activator receptor (uPAR) Biomarker Activity (AID 2282998); details: BioMAP 3C HUVEC, uPAR biomarker ELISA; actives raise or lower the signal
Procedure, shortened: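 In this endothelial cell-based assay, human umbilical vein primary cells were treated with chemicals and harvested at 24 h. uPAR was quantified using ELISA, with gains or losses fitted relative to DMSO controls.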

[6] = BSK_3C_VCAM1: BioMAP Diversity Plus: 3C Assay for Vascular cell adhesion molecule 1 (VCAM1) Biomarker Activity (AID 2282999); details: BioMAP 3C HUVEC, VCAM1 ELISA, cytokine-stimulated; actives raise or lower the signal
Procedure, shortened: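 Endothelial cells from human umbilical vein are treated with test chemical. At 24 h, VCAM-1 is measured by ELISA, and responses in either direction are fitted relative to DMSO.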

[7] = BSK_4H_Eotaxin3: BioMAP Diversity Plus: 4H Assay for Eotaxin 3 Biomarker Activity (AID 2283000); details: primary human endothelial cells (HUVEC); actives raise or lower the signal;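 further: CCL26 protein level quantified by ELISA in parallel with SRB cytotoxicity check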
Procedure, shortened: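 HUVEC, 24 h post-dose, ELISA for Eotaxin-3/CCL26. Gain or loss of signal fitted bidirectionally vs DMSO baseline.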

[8] = molecular target: human Peroxisome Proliferator-activated Receptor alpha (PPARa), PPARA (gene 5465) (UniProt Q07869); assay: ATG_PPARa_TRANS: Attagene TRANS-FACTORIAL HepG2 Assay for human Peroxisome Proliferator-activated Receptor alpha (PPARa) (AID 2283001; active means hit-call score of the fitted dose curve at least 0.9, where 1 is the maximum)
Sequence of human Peroxisome Proliferator-activated Receptor alpha (PPARa), PPARA (gene 5465) (Q07869 whole entry, looked up, the tested form may be a part): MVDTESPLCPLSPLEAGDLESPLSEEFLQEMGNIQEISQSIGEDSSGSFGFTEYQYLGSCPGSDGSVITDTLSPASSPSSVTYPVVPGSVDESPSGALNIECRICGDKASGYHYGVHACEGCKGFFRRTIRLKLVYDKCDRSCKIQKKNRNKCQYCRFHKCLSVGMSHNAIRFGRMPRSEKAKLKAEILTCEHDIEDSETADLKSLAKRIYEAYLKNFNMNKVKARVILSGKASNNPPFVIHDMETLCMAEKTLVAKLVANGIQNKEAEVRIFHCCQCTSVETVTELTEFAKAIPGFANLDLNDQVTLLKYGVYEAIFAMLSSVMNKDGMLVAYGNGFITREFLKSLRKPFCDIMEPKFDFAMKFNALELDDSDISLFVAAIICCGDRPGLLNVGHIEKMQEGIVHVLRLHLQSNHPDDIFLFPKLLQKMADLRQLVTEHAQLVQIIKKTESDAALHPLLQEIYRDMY
Procedure, shortened: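 Read-out is fluorescence of reporter cDNA fragments resolved by capillary electrophoresis after RT-PCR. Human HepG2 liver cells carried transfected PPARa-Gal4 chimera and GAL4-UAS reporter units, treated 24 h; activity scored as increase over DMSO.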

[9] = read-out: Intercellular Adhesion Molecule 1 (ICAM1), ICAM1 (gene 3383); assay: BSK_3C_ICAM1: BioMAP Diversity Plus: 3C Assay for Intercellular Adhesion Molecule 1 (ICAM1) Biomarker Activity (AID 2283003); details: primary human endothelial cells (HUVEC); actives raise or lower the signal
Procedure, shortened: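 HUVEC primary cells stimulated under 3C conditions; ICAM1 measured by ELISA 24 h after compound dosing. Curves fitted bidirectionally against the DMSO baseline. Overt cytotoxicity checked by SRB staining of parallel cultures.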

[10] = BSK_3C_Proliferation: Cell Proliferation Assessment in the BioMAP Diversity Plus: 3C Assay (AID 2283006); details: primary human endothelial cells (HUVEC)
Procedure, shortened: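 Subconfluent HUVEC (3C system) cultured with chemical; relative cell number read at 48 h by sulforhodamine B total-protein staining (0.1% SRB after 10% TCA fixation, 560 nm). Bidirectional fit relative to DMSO.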

[11] = molecular target: Nuclear receptor subfamily 1 group I member 2 (Homo sapiens) (UniProt O75469); assay: ATG_PXR_TRANS: Attagene TRANS-FACTORIAL HepG2 Assay for human Pregnane X Receptor (PXR) (AID 2283008; active means hit-call score of the fitted dose curve at least 0.9, where 1 is the maximum)
Sequence of Nuclear receptor subfamily 1 group I member 2 (Homo sapiens) (O75469 whole entry, looked up, the tested form may be a part): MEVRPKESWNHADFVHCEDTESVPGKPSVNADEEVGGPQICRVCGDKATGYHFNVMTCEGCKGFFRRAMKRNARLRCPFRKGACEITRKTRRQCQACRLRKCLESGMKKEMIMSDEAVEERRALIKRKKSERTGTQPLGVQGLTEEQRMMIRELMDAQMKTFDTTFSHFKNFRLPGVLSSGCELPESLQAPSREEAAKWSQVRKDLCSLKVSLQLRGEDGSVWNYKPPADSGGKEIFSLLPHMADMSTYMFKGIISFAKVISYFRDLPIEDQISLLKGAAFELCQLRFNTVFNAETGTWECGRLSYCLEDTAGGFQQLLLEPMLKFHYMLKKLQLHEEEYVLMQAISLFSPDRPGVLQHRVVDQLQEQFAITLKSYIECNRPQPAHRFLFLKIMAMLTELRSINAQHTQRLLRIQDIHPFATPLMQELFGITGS
Procedure, shortened: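 HepG2 cells transiently transfected with GAL4-UAS reporter units and PXR-Gal4 chimera, exposed 24 h. Reporter mRNA quantified by RT-PCR, fluorescent labelling, HpaI digestion and capillary electrophoresis; gain of signal vs DMSO.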

[12] = molecular target: human Retinoic Acid Receptor gamma (RARg), RARG (gene 5916) (UniProt P13631); assay: ATG_RARg_TRANS: Attagene TRANS-FACTORIAL HepG2 Assay for human Retinoic Acid Receptor gamma (RARg) (AID 2283009; active means hit-call score of the fitted dose curve at least 0.9, where 1 is the maximum)
Sequence of human Retinoic Acid Receptor gamma (RARg), RARG (gene 5916) (P13631 whole entry, looked up, the tested form may be a part): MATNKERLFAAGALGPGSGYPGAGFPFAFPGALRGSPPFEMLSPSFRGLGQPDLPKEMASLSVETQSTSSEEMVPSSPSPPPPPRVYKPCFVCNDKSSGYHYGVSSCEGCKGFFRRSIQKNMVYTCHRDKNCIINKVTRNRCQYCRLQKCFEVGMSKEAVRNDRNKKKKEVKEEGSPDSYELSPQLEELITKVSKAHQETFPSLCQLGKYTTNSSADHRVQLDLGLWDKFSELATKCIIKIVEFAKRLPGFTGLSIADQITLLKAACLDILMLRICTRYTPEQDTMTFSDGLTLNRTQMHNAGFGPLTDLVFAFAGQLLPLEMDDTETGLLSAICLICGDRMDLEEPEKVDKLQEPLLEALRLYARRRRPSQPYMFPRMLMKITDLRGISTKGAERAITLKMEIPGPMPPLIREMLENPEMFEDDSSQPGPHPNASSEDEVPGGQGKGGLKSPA
Procedure, shortened: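 HepG2 transiently transfected with GAL4-UAS reporter units and chimeric NR-Gal4 constructs; 24 h compound exposure. Reporter mRNA quantified by RT-PCR, FAM labeling, HpaI digestion and capillary electrophoresis; gain-of-signal versus DMSO.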

[13] = molecular target: human RAR-related Orphan Receptor beta (RORb), RORB (gene 6096) (UniProt Q92753); assay: ATG_RORb_TRANS: Attagene TRANS-FACTORIAL HepG2 Assay for human RAR-related Orphan Receptor beta (RORb) (AID 2283010; active means hit-call score of the fitted dose curve at least 0.9, where 1 is the maximum)
Sequence of human RAR-related Orphan Receptor beta (RORb), RORB (gene 6096) (Q92753 whole entry, looked up, the tested form may be a part): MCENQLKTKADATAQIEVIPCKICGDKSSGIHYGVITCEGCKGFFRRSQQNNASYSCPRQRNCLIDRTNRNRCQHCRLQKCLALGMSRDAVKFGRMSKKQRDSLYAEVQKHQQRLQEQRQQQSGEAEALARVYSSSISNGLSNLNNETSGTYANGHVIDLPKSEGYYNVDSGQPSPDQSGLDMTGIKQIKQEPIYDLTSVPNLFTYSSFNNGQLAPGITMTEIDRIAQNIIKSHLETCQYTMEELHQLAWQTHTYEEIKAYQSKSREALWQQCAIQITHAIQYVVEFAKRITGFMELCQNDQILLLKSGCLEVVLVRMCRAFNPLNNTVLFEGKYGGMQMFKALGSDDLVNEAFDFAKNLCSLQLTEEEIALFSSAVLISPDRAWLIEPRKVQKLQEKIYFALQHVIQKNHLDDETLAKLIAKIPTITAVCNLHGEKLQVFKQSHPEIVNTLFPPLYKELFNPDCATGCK
Procedure, shortened: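 HepG2 cells transiently transfected with GAL4-UAS reporter units expressing chimeric NR-Gal4 protein; reporter mRNA measured 24 h after dosing by RT-PCR, 6-FAM labelling and capillary electrophoresis. Gain-of-signal fitted relative to DMSO baseline.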

[14] = molecular target: Cellular tumor antigen p53 (Homo sapiens) (UniProt P04637); assay: ATG_p53_CIS: Attagene CIS-FACTORIAL HepG2 Assay for human p53 Transcription Factor (AID 2282994); details: HepG2 p53 cis-element reporter, Attagene mRNA; actives raise or lower the signal
Sequence of Cellular tumor antigen p53 (Homo sapiens) (P04637 whole entry, looked up): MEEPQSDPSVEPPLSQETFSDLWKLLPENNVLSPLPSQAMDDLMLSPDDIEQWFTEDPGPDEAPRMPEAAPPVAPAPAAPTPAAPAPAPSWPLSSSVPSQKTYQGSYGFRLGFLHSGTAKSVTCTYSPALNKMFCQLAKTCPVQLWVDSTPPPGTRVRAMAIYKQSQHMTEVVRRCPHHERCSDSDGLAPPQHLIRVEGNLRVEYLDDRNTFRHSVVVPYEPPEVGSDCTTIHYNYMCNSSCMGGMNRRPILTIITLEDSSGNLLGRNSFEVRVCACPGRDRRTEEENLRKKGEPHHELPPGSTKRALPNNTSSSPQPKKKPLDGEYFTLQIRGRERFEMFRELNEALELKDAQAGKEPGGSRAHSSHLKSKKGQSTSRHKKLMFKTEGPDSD
Procedure, shortened: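 HepG2 cells transiently transfected with cis-regulated multiple reporter transcription units, dosed 24 h. Reporter mRNA measured by RT-PCR, 6-FAM primer extension, HpaI digestion and capillary electrophoresis; bidirectional fit relative to DMSO.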

[15] = molecular target: Retinoic acid receptor RXR-alpha (Homo sapiens) (UniProt P19793); assay: ATG_RXRa_TRANS: Attagene TRANS-FACTORIAL HepG2 Assay for human Retinoid X Receptor alpha (RXRa) (AID 2283012; active means hit-call score of the fitted dose curve at least 0.9, where 1 is the maximum)
Sequence of Retinoic acid receptor RXR-alpha (Homo sapiens) (P19793 whole entry, looked up, the tested form may be a part): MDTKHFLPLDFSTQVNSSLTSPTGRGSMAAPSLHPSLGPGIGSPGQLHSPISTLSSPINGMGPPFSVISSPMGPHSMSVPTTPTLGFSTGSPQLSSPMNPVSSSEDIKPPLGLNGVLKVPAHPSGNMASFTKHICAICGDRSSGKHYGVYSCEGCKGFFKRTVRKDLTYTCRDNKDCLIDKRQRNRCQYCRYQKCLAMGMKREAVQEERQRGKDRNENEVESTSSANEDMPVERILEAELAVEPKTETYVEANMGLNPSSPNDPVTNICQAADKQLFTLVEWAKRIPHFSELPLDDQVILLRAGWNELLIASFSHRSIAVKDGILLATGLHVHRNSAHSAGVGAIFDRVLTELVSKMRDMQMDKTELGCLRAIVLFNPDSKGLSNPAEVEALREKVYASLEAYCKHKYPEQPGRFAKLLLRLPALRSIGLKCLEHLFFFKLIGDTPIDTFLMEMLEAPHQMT
Procedure, shortened: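 HepG2 cells transiently transfected with GAL4-UAS reporter units and chimeric RXRa-Gal4 protein, treated 24 h. Reporter mRNA measured by RT-PCR, fluorescent labelling, HpaI digestion and capillary electrophoresis. Induction fitted against DMSO.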

[16] = molecular target: Myc proto-oncogene protein (Homo sapiens) (UniProt P01106); assay: ATG_Myc_CIS: Attagene CIS-FACTORIAL HepG2 Assay for human Myelocytomatosis (Myc) Proto-Oncogene Transcription Factor (AID 2282990); details: HepG2, Attagene cis-reporter transcription factor activity; actives raise or lower the signal
Sequence of Myc proto-oncogene protein (Homo sapiens) (P01106 whole entry, looked up): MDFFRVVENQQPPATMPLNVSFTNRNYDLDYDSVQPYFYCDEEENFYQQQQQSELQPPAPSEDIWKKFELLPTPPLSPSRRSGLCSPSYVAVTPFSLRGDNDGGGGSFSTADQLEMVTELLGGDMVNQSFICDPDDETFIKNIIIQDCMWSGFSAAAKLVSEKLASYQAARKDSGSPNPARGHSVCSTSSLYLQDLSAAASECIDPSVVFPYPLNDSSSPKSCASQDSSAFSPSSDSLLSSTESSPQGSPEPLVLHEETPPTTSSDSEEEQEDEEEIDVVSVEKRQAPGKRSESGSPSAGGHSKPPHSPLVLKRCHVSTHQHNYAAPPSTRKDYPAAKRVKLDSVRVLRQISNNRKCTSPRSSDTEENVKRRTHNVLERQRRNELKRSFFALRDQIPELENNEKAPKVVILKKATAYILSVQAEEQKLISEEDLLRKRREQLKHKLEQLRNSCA
Procedure, shortened: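 HepG2, transient MRTU transfection (cis promoters, endogenous TFs); 24 h dosing; TriZol RNA → oligo(dT) RT → PCR → 6-FAM primer extension → HpaI cut → CE. Bidirectional fit vs DMSO.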

[17] = molecular target: human Peroxisome Proliferator-activated Receptor delta (PPARd), PPARD (gene 5467) (UniProt Q03181); assay: ATG_PPARd_TRANS: Attagene TRANS-FACTORIAL HepG2 Assay for human Peroxisome Proliferator-activated Receptor delta (PPARd) (AID 2283002; active means hit-call score of the fitted dose curve at least 0.9, where 1 is the maximum)
Sequence of human Peroxisome Proliferator-activated Receptor delta (PPARd), PPARD (gene 5467) (Q03181 whole entry, looked up, the tested form may be a part): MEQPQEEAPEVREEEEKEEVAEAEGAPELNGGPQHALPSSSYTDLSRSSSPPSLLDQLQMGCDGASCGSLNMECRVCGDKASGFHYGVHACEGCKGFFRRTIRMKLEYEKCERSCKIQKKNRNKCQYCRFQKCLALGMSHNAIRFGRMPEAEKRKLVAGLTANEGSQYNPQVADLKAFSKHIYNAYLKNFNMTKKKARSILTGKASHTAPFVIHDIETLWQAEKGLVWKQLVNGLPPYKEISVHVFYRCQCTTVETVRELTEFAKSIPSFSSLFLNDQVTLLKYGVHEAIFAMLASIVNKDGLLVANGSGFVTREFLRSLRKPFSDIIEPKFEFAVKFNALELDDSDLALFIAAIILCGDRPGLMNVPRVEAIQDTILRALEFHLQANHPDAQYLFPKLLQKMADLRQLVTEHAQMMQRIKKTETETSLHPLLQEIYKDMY
Procedure, shortened: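 Transient HepG2 transfection (multiple GAL4-UAS RTUs, chimeric receptor-Gal4); 24 h dosing; total RNA → oligo(dT) RT → PCR → 6-FAM primer extension → HpaI cut → CE. Positive direction vs DMSO.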

[18] = molecular target: Peroxisome proliferator-activated receptor gamma (Homo sapiens) (UniProt P37231); assay: ATG_PPARg_TRANS: Attagene TRANS-FACTORIAL HepG2 Assay for human Peroxisome Proliferator-activated Receptor-gamma (PPARg) (AID 2283007; active means hit-call score of the fitted dose curve at least 0.9, where 1 is the maximum)
Sequence of Peroxisome proliferator-activated receptor gamma (Homo sapiens) (P37231 whole entry, looked up): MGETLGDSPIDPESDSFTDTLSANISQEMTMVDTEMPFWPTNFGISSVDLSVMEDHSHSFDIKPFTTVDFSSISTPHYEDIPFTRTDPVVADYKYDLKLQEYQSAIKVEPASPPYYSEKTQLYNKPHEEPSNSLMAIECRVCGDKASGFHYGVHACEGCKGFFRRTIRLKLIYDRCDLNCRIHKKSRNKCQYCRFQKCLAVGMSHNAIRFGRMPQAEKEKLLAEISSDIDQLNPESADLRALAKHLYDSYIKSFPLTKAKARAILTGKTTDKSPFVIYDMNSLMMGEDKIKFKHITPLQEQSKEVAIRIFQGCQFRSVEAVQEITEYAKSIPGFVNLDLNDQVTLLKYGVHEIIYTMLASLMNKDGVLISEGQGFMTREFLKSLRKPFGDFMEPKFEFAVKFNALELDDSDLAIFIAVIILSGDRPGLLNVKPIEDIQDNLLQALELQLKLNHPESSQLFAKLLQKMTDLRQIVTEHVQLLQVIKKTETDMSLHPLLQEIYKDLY
Procedure, shortened: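 Multiplexed reporter transcription units in HepG2, 24 h dosing, reporter transcripts quantified by fluorescent RT-PCR and capillary electrophoresis. Increase over DMSO scored.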

Measured: AC50

CCCCCCCC(=O)OC
not listed: [12] | [13] | [14] | [15] | [16] | [17] | [18]
inactive: all other assays above

N[C@@H](Cc1c[nH]c2ccccc12)C(=O)O
not listed: [10] | [14] | [15] | [16] | [17] | [18]
inactive: all other assays above

CCCCc1nc2cccnc2n1Cc1ccc(-c2ccccc2-c2nnn[nH]2)cc1
active: [2] 100 µM | [11] 27.4 µM
not listed: [7] | [12] | [16] | [17] | [18]
inactive: all other assays above

CC(=O)CC(c1ccccc1)c1c(O)c2ccccc2oc1=O (stereo not given)
not listed: [1] | [2] | [10] | [12] | [14] | [17] | [18]
inactive: all other assays above

CCCC[C@H]1CN(CC2CCOCC2)C(=O)OC12CCN(C1(C)CCN(C(=O)c3c(C)ncnc3C)CC1)CC2
not listed: [1] | [12] | [14] | [17] | [18]
inactive: all other assays above

CC(C)(C)c1ccccc1
inactive: [16] | [2] | [3] | [4] | [5] | [6] | [8] | [9] | [13]

CC(=O)[C@@]1(O)CC[C@H]2[C@@H]3CCC4=CC(=O)CC[C@]4(C)[C@H]3CC[C@@]21C
active: [1] 20.4 µM and 51.9 µM
inactive: [1] | [2] | [3] | [4] | [5] | [6] | [7] | [8] | [17] | [9] | [10] | [11] | [15]

CC(COCC(C)OC(=O)c1ccccc1)OC(=O)c1ccccc1 (stereo not given)
not listed: [1] | [13] | [14] | [15] | [17] | [18]
inactive: all other assays above

C/C=C/c1ccc(OC)cc1
not listed: [12] | [13] | [14] | [15] | [16] | [18]
inactive: all other assays above

C=CCc1ccc(OC)c(OC)c1
active: [11] 28.8 µM
not listed: [12] | [13] | [14] | [16] | [17]
inactive: all other assays above

From PubChem BioAssay (EPA / NIEHS)
